In the library only some 0.82% were active in any assay of this set; here they are far more common.
Keap1 Nrf2 FP: inhibitors of human Keap1-Nrf2 protein-protein interaction | Keap1 Kelch-Nrf2 peptide fluorescence polarization, 1536-well | inhibition, % at 9.4 µM | actives 0.15% (n = 340,000); in the data active = inhibition above about 12%; inconclusive = no clear call, values can overlap the other calls; inactive = below about 7.3%;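 note: human Keap1 Kelch domain with fluorescein labeled Nrf2 9mer peptide probe; 0% = neutral control wells and 100% = peptide positive control; higher means more block of Keap1 binding to Nrf2 peptide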
RTF Ca sens inh: cardiac RTF calcium desensitization; P19429+P45379; IANBD-labeled cardiac RTF, Ca2+ fluorescence; inhibition, % at 7.15 µM; actives 0.12% (n = 340,000); AID 493244;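 active = inhibition above the mean inhibition of all tested compounds plus 3 SD, cut at about 17% in these data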;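 note: assay run at fixed EC70 calcium of 1.6 mM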
E coli Lon inh: inhibitors of E. coli Lon protease | actives 0.42% (n = 360,000) | P0A9M0 | AID 602123 | inhibition, % at 7.94 µM | purified E. coli Lon protease, fluorescence polarization; in the data active = inhibition above about 13%, passing the limit was not always enough;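 note: 0% = enzyme with probe and DMSO and 100% = no enzyme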
Target sequence (P0A9M0 whole entry, looked up): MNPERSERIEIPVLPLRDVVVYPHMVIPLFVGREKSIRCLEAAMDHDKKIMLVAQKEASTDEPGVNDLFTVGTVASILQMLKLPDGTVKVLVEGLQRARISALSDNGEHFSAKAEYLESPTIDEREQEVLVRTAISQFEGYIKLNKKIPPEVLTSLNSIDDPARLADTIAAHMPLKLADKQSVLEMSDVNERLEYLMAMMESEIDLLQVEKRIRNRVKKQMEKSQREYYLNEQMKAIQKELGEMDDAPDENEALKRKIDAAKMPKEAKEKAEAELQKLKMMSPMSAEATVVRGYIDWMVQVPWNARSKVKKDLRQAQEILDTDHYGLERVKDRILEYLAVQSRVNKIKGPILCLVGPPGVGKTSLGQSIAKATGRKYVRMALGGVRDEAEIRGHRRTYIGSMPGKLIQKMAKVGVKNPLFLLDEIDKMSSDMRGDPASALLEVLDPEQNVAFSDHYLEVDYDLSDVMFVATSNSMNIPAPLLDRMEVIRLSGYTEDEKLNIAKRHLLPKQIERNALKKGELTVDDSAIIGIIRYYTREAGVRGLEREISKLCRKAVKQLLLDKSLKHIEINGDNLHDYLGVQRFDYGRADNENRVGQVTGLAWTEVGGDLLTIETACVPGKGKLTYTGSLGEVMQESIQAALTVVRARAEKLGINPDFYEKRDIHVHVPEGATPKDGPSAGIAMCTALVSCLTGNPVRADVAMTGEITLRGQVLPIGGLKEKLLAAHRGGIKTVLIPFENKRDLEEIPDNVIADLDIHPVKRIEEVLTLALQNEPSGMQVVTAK
C-LANA FP: inhibitors of KSHV LANA C-terminal domain DNA binding. MBP-C-LANA/FAM-LBS DNA binding, fluorescence polarization. inhibition, % at 9 µM. actives 0.078% (n = 340,000);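 active = highest replicate inhibition at or above 60% at 9 µM, even if other replicates fall short; inactive = all replicates below 60% inhibition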;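 note: 0% = neutral control wells and 100% = 4 µM acridine orange control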
cardiac RTF act: cardiac RTF calcium sensitization; IANBD-labeled TnC RTF fluorescence at EC20 calcium; 0% EC20 calcium, 100% full calcium; activation, % at 7.2 µM; actives 0.24% (n = 340,000); AID 493008;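 active = activation above the mean over all tested compounds plus 3 SD, cut at about 30% in these data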;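 note: rise in fluorescence read as greater calcium sensitivity of cardiac thin filaments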
Numbers without * were called inactive.

Screening CCOC(=O)c1c(C)oc2c1C(=O)c1ccccc1C2=O returned Keap1 Nrf2 FP 3, RTF Ca sens inh 8, E coli Lon inh -7, C-LANA FP 0 and cardiac RTF act -9.
`Cc1c(CN2CCCC(C)C2)c(O)n(CCO)c(=O)c1C#N` (stereo unspecified) gave Keap1 Nrf2 FP -3, RTF Ca sens inh 4, E coli Lon inh 3, C-LANA FP 0 and cardiac RTF act 35*.
Screening CCOC(=O)C1C(=O)C=C(/C=C/c2ccc(N(C)C)cc2)CC1c1ccccc1 (stereo unspecified) returned Keap1 Nrf2 FP -2, RTF Ca sens inh -214, E coli Lon inh -164, C-LANA FP -1 and cardiac RTF act 108*.
`O=S(=O)(O)c1cccc2cccc(Nc3ccccc3)c12` gave Keap1 Nrf2 FP 4, RTF Ca sens inh -10, E coli Lon inh 8, C-LANA FP 96* and cardiac RTF act 2.
Screening NC(=S)NN=Cc1ccc(-c2ccc(S(=O)(=O)Nc3ncccn3)cc2)o1 returned Keap1 Nrf2 FP inconclusive, RTF Ca sens inh 2, E coli Lon inh 4, C-LANA FP 73* and cardiac RTF act -5.
For COc1cccc(-n2cc(C(=O)NCCCOC(C)C)c3ccccc3c2=O)c1 the results were Keap1 Nrf2 FP -6, RTF Ca sens inh 4, E coli Lon inh -6, C-LANA FP 120* and cardiac RTF act -2.
Screening CC(C)CC1C(C#N)=C(N)SC(N)=C1C#N returned Keap1 Nrf2 FP -82, RTF Ca sens inh -37, E coli Lon inh -188, C-LANA FP -11 and cardiac RTF act 42*.
Screening CCOC(=O)C1(C)CCCN1C(=O)c1cccc2ccccc12 (stereo unspecified) returned E coli Lon inh -10.
N=c1c(C(=O)NC2CCCCC2)cc2c(=O)n3ccccc3nc2n1Cc1cccnc1 was read as Keap1 Nrf2 FP 4, RTF Ca sens inh 2, E coli Lon inh 9, C-LANA FP 7 and cardiac RTF act -5.
COc1ccc2sc(-c3ccccc3OC)c(C#CC(C)(C)O)c2c1 was read as Keap1 Nrf2 FP -1, RTF Ca sens inh -9, E coli Lon inh 5, C-LANA FP 70* and cardiac RTF act 3.
`CC1(C)CC(=O)C=C(NNC(=O)c2ccccc2)C1` gave Keap1 Nrf2 FP 5, RTF Ca sens inh -5, E coli Lon inh -6, C-LANA FP 0 and cardiac RTF act 2.
Screening CC(=O)Nc1cccc(-c2ccnc3c2CC(C(=O)NCCC(F)(F)F)O3)c1 (stereo unspecified) returned E coli Lon inh 10.
Oc1c(Br)cc(/C=N/n2c(-c3ccccc3)n[nH]c2=S)c(O)c1Br was read as Keap1 Nrf2 FP 24*, RTF Ca sens inh -4, E coli Lon inh -6, C-LANA FP 24 and cardiac RTF act -2.
`COc1ccc(OC)c(/C=C2/Sc3ccccc3C2=O)c1` gave Keap1 Nrf2 FP -5, RTF Ca sens inh -60, E coli Lon inh -221, C-LANA FP 1 and cardiac RTF act 37*.
For CCCCCC(=O)Nc1cc(S(=O)(=O)O)cc2cc(S(=O)(=O)O)cc(O)c12 the results were Keap1 Nrf2 FP 0, RTF Ca sens inh 67*, E coli Lon inh -5, C-LANA FP 114* and cardiac RTF act -49.
`CCCCNS(=O)(=O)c1cccc(NC(=O)[C@@H]2O[C@H](CO)[C@H](O)[C@H](O)[C@H]2O)c1` gave E coli Lon inh 3.
CC1CCN(c2ccc3c(c2)S(=O)(=O)c2cccc(C(=O)NCc4ccc(F)cc4)c2C3=O)CC1 was read as Keap1 Nrf2 FP 4, RTF Ca sens inh 3, E coli Lon inh -16, C-LANA FP 27 and cardiac RTF act 105*.
`COc1ccccc1CNc1nc(NCc2ccc3occc3c2)c2sccc2n1` gave E coli Lon inh 0.
`CC(=O)c1ccc(C(=O)Nc2sc3c(c2C(N)=O)CCN(Cc2ccccc2)C3)cc1` gave Keap1 Nrf2 FP -4, RTF Ca sens inh -160, E coli Lon inh inactive, C-LANA FP 9 and cardiac RTF act 102*.
For CCCN1C(=O)/C(=C/C=C2\N(CC)c3ccccc3C2(C)C)SC1=S the results were Keap1 Nrf2 FP -46, RTF Ca sens inh -69, E coli Lon inh -158, C-LANA FP -1 and cardiac RTF act 52*.
Screening CCOC(=O)C1Nc2c(F)cc(C)cc2C2c3ccccc3CC12 (stereo unspecified) returned Keap1 Nrf2 FP -1, RTF Ca sens inh -4, E coli Lon inh -2, C-LANA FP 1 and cardiac RTF act -1.
`CCN(CC)c1ccc2cc(-c3nc(-c4cc5ccccc5oc4=O)cs3)c(=O)oc2c1` gave Keap1 Nrf2 FP -8, RTF Ca sens inh -186, E coli Lon inh -353, C-LANA FP 18 and cardiac RTF act 95*.
For COc1cccc(C2C=C(c3ccc(Br)s3)Nc3ncnn32)c1OC (stereo unspecified) the results were Keap1 Nrf2 FP -10, RTF Ca sens inh -39, E coli Lon inh -34, C-LANA FP 17 and cardiac RTF act 37*.
For CCC[N+](CC#CCO)(CC#Cc1ccccc1)CCC the results were Keap1 Nrf2 FP -2, RTF Ca sens inh -11, E coli Lon inh 2, C-LANA FP -3 and cardiac RTF act 6.
`O=c1ccoc2ccccc12` gave E coli Lon inh -7.
`CCCC(=O)N1CCC1(C)C(=O)Nc1scc(C)c1C#N` (stereo unspecified) gave E coli Lon inh -9.
`COc1ccccc1NS(=O)(=O)c1cc(NC(=O)c2sccc2C)ccc1N1CCOCC1` gave Keap1 Nrf2 FP -1, RTF Ca sens inh 16, E coli Lon inh 4, C-LANA FP 0 and cardiac RTF act -6.
For Cc1ccc2[nH]cc(/C=C/c3cc[n+](C)cc3)c2c1 the results were Keap1 Nrf2 FP -167, RTF Ca sens inh -243, E coli Lon inh -317, C-LANA FP -21 and cardiac RTF act 230*.
Screening O=C(CC1C(=O)N(c2ccc(Cl)cc2)C(=S)N1CCc1ccncc1)Nc1ccc(F)cc1 (stereo unspecified) returned Keap1 Nrf2 FP -5, RTF Ca sens inh 1, E coli Lon inh 5, C-LANA FP 0 and cardiac RTF act 39*.
Screening CCCc1nn(C)c(C(=O)Nc2cccc(C)c2)c1Cl returned Keap1 Nrf2 FP -2, RTF Ca sens inh 0, E coli Lon inh 24, C-LANA FP 1 and cardiac RTF act -1.
Screening COc1ccc(-n2nnnc2C(c2ccccc2)N2CCN(C/C=C/c3ccccc3)CC2)cc1 (stereo unspecified) returned E coli Lon inh -6.
Screening CCOC(=O)C1=C(c2ccccc2)OC(N)=C(C#N)C1c1ccc(Cl)s1 (stereo unspecified) returned Keap1 Nrf2 FP 1, RTF Ca sens inh -13, E coli Lon inh -7, C-LANA FP 4 and cardiac RTF act 3.
Nc1cc(S(=O)(=O)O)cc([N+](=O)[O-])c1O was read as Keap1 Nrf2 FP -3, RTF Ca sens inh -7, E coli Lon inh -3, C-LANA FP 81* and cardiac RTF act -5.

Source: PubChem BioAssay (several laboratories)
